HADH2 inhib – inhibitors of human HADH2 dehydrogenase; recombinant HADH2, NADH fluorescence, beta-hydroxybutyryl-CoA; Potency, µM (titrated, usually from 57.1 µM), without a hit: at the top dose activity change, negative = inhibition, usual class: inhibitors; 73,000 compounds, 3.4% hits; also: potency is read from the fitted curve at half-maximal effect; % is scaled to controls: 0 for no effect and ±100 for the full control effect; nearly all actives have a fitted effect of over 60% in size
Target sequence (Q99714 whole entry, looked up, one chain of several): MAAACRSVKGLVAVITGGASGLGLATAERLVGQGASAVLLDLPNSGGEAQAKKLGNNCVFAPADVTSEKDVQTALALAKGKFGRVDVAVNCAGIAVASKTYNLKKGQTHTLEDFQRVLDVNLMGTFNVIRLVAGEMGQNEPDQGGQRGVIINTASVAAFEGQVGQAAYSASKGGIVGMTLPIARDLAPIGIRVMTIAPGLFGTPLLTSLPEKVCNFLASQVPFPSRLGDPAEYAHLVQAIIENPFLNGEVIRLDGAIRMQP
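His-tagged recombinant enzyme from E. coli, 20 nM, preincubated 15 min RT with compound; reaction started with 1 mM NAD+ and 90 uM beta-hydroxybutyryl-CoA in 100 mM Tris-HCl pH 9.0. NADH fluorescence (ex 360/em 450) read over 4 min; last-minus-first difference.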
CRE Fsk mod – CRE-bla signaling modulation under forskolin stimulation; AID 662; 71,000 compounds, 2.5% hits; CHO CRE-bla reporter (cAMP response element driving beta-lactamase), forskolin EC10, beta-lactamase ratio; Potency, µM (top dose mostly 38.2 µM), inactives show at the top dose activity change, negative = inhibition, hits mostly activators; active = well fitted activation curve with a large enough effect in the signal ratio, with a control signal flat, not every such curve was filed as active; inconclusive = small, poorly fitted or top-dose-only effect, or effect the other way, or a change in a side signal; the % refers to the signal ratio; also: potency is read from the fitted curve at half-maximal effect; % of control where 0% means no effect
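Beta-lactamase reporter under a cAMP responsive element in CHO cells; compounds tested in titration series against EC10 NKH 477, 3 h at 37 °C. Read-out: CCF4 FRET ratio 460nm/530nm (excitation 405nm) giving %Activity, fitted to AC50.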
A350 autofl – compound fluoresces in the Alexa 350 spectral region. Compound autofluorescence, 340/450 nm, Alexa 350 dye-equivalents; stronger effect = higher value. max dye-equivalent concentration, M. 59,000 compounds, 11% hits; in the data active = max dye-equivalent concentration above about 10 nM; inconclusive = mostly about 1.1 nM to 9.6 nM
4-MU autofl – compound fluoresces in the 4-MU spectral region; 59,000 compounds, 11% hits; max dye-equivalent concentration, M; compound autofluorescence, 340/450 nm, 4-MU equivalents; stronger effect = higher value; in the data active = max dye-equivalent concentration above about 10 nM; inconclusive = mostly about 1.1 nM to 9.6 nM
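Compounds in 100 mM Tris, pH 8.0, incubated 15 min at room temperature, then fluorescence read at 340 nm excitation/450 nm emission. Signal converted to 4-MU dye-equivalent concentration using an on-plate six-point 4-MU standard curve.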
HSD17B inhib – blocks hydroxysteroid 17-beta dehydrogenase activity; Q99714; recombinant HSD17B10, NADH fluorescence kinetic; Potency, µM (doses to about 57.1 µM), for inactives: at the top dose activity change, negative = inhibition, hits mostly inhibitors; 75,000 compounds, 7.6% hits; AID 893;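 also: the protocol describes HADH2 (HSD17B10) and not the HSD17B4 of the title; potency is read from the fitted curve at half-maximal effect; % is scaled to controls: 0 for no effect and ±100 for the full control effect; nearly all actives have a fitted effect of over 70% in size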
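Activity followed as NADH fluorescence increase (ex 360, em 450 nm) every 30 seconds for 4 min, using final 90 uM beta-hydroxybutyryl CoA and 1 mM NAD+. Recombinant His-tagged enzyme, 20 nM, pH 9.0 Tris buffer, 15 min compound preincubation.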
AID923 – qHTS Assay for Allosteric/Competitive Inhibitors of Caspase-1: Spectroscopic Profiling in AFC Spectral Region. compound fluorescence, AFC spectral region (405/520 nm). Potency, µM (doses to about 57.5 µM), inactives show top-dose fluorescence increase, actives largely listed as activators. 75,000 compounds, 1.1% hits. AID 923, 2007; also: potency is read from the fitted curve at half-maximal effect; 0% is about no effect
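Compound autofluorescence profiled at 405 nm ex/520 nm em during kinetic caspase 1 run (50 nM enzyme, 5 uM Ac-WEHD-AFC, HEPES pH 7.5, 10 mM DTT). Titration up to 57 uM; baseline from regression intercept, normalized to AFC standard curve.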
* = called active by the depositor; [ ] = another dose, or the depositor's remark. This is a sample that favours compounds with a hit; in the whole collection about 14% have one here. Unless noted, calls follow the shape of the dose curve; as a rule, active = well fitted curve in the direction sought with a large enough effect; inconclusive = small, poorly fitted or top-dose-only effect, or another doubt; inactive = no such curve, though single readings can be large; an effect the other way counts as inactive or inconclusive.

O=C(Nc1nc(-c2cccs2)cs1)c1cccc(S(=O)(=O)N2CCCCC2)c1 was read as HADH2 inhib inconclusive, CRE Fsk mod 12.8%, A350 autofl 2.75e-08M*, 4-MU autofl 2.02e-08M*, HSD17B inhib inconclusive and AID923 3.0%.
`CCn1cnc2sc(C(=O)N(Cc3ccc(N(C)C)cc3)Cc3ccco3)c(C)c2c1=O` gave HADH2 inhib -12.7%, CRE Fsk mod 12.6µM*, A350 autofl inconclusive, 4-MU autofl inconclusive, HSD17B inhib -12.8% and AID923 1.5%.
`COc1ccc(NC(=O)N(CCCN(C)C)Cc2cc3cc(OC)ccc3[nH]c2=O)cc1` gave HADH2 inhib -18.8%, CRE Fsk mod 7.4%, A350 autofl 7.66e-08M*, 4-MU autofl 7.03e-08M*, HSD17B inhib 31.6µM* and AID923 1.2%.
For CCSc1nc2nc(C)cc(C)n2n1 the results were HADH2 inhib -0.9%, CRE Fsk mod inconclusive, A350 autofl inactive, 4-MU autofl inactive, HSD17B inhib -18.7% and AID923 1.0%.
Cc1ccc2nc(Nc3nc(=O)c4ccccc4n3C)nc(C)c2c1 was read as HADH2 inhib 24.3%, CRE Fsk mod 4.9%, A350 autofl 1.18e-08M*, 4-MU autofl 1.12e-08M*, HSD17B inhib -12.7% and AID923 1.8%.
Screening CCOC(=O)c1ccc2[nH]cc(C(C)=O)c(=O)c2c1 returned HADH2 inhib inconclusive, CRE Fsk mod inconclusive, A350 autofl 2.51e-08M*, 4-MU autofl 2.63e-08M*, HSD17B inhib 25.1µM* and AID923 11.1%.
For O=C(O)c1ccccc1NS(=O)(=O)c1ccccc1F the results were HADH2 inhib -10.9%, HSD17B inhib -15.2% and AID923 -1.2%.
Cc1cc(C)n(C(=O)COc2c(C)cccc2C)n1 was read as HADH2 inhib 9.7%, CRE Fsk mod 5.0%, A350 autofl 4.74e-07M*, 4-MU autofl 4.46e-07M*, HSD17B inhib 31.6µM* and AID923 20.0%.
Screening C(=C\c1ccccc1)/CSc1nnc(-c2cnccn2)n1Cc1ccco1 returned HADH2 inhib inconclusive, CRE Fsk mod inconclusive, A350 autofl inactive, 4-MU autofl inactive, HSD17B inhib 31.6µM* and AID923 0.0%.
CN(C)CC(C)(C)CNC(=O)c1ccc(-n2c(=O)c(=O)[nH]c3ccccc32)cc1 was read as HADH2 inhib -17.9%, HSD17B inhib -6.5% and AID923 2.0%.
Screening Cc1cccc2cc(COC(=O)C3CCCCC3)c(=O)[nH]c12 returned HADH2 inhib -4.8%, CRE Fsk mod -0.4%, A350 autofl 1.42e-07M*, 4-MU autofl 1.05e-07M*, HSD17B inhib -22.3% and AID923 3.4%.
For Cc1ccc2nc(-c3ccccc3)cn2c1 the results were HADH2 inhib 43.7%, CRE Fsk mod -9.3%, A350 autofl inactive, 4-MU autofl inactive, HSD17B inhib 31.6µM* and AID923 1.2%.
Screening COc1cccc(-n2nnc3c(=O)n(Cc4ccccc4F)cnc32)c1 returned HADH2 inhib 15.3%, CRE Fsk mod 12.6µM*, A350 autofl inactive, 4-MU autofl inactive, HSD17B inhib inconclusive and AID923 1.1%.
For O=C(Nc1ccc(S(=O)(=O)Nc2cnc3ccccc3n2)cc1)c1ccc(Br)o1 the results were HADH2 inhib -25.2%, CRE Fsk mod 3.98µM*, A350 autofl 5.81e-08M*, 4-MU autofl 5.49e-08M*, HSD17B inhib inconclusive and AID923 -1.7%.
For Cc1oc2c(CN3CCCC3)c(O)ccc2c(=O)c1Oc1ccccc1Br the results were HADH2 inhib 31.6µM*, CRE Fsk mod 2.5%, A350 autofl 4.26e-06M*, 4-MU autofl 3.56e-06M*, HSD17B inhib 31.6µM* and AID923 15.9%.
For Cc1cccc(CNc2ncncc2-c2cccc(C#N)c2)c1 the results were HADH2 inhib -0.3%, CRE Fsk mod 15.2%, A350 autofl inactive, 4-MU autofl inactive, HSD17B inhib -7.4% and AID923 -0.5%.
For CCc1nn(CC(=O)NCCCN(CC)Cc2ccccc2)c(=O)c2cc3sccc3n12 the results were HADH2 inhib 4.9%, CRE Fsk mod inconclusive, A350 autofl inconclusive, 4-MU autofl 1.61e-08M*, HSD17B inhib -5.7% and AID923 -1.2%.
Screening COc1ccc2c(c1)OCC(Cc1ccc(OC)c(O)c1)C2=O (centres undefined) returned HSD17B inhib 1.7% and AID923 2.4%.
COCCNc1ncnc2ccc(-c3ccccc3OC)cc12 was read as HADH2 inhib inconclusive, CRE Fsk mod inconclusive, A350 autofl inactive, 4-MU autofl inactive, HSD17B inhib 25.1µM* and AID923 0.8%.
`O=c1[nH]c(N2CCN(c3ccccc3)CC2)nc2c1CCC2` gave HADH2 inhib 10.8%, CRE Fsk mod 0.1%, A350 autofl inactive, 4-MU autofl inactive, HSD17B inhib -0.6% and AID923 -2.2%.
For COc1ccc(OC)c(S(=O)(=O)Nc2ccc(C(N)=O)cc2)c1 the results were HADH2 inhib -1.7%, CRE Fsk mod 0.7%, A350 autofl inactive, 4-MU autofl inactive, HSD17B inhib 3.1% and AID923 -2.4%.
`CC(C)=CCC/C(C)=C/CO/N=C1/C[C@@H](O)[C@@H](O)[C@@H]2[C@@H]3C(=O)N(Cc4ccc5c(c4)OCO5)C(=O)[C@H]3CC[C@H]12` gave HADH2 inhib 5.5%[11.4 µM], HSD17B inhib 4.6%[11.4 µM] and AID923 0.1%[11.5 µM].
O=C(NCc1ccccn1)c1coc(=O)c(Br)c1 was read as A350 autofl 8.35e-07M* and 4-MU autofl 7.67e-07M*.
`CCC/C=C(\CCC)C(NC(=O)c1ccccc1)c1ccc(C(=O)OC)cc1` (centres undefined) gave HADH2 inhib 5.2%, CRE Fsk mod -7.4%, HSD17B inhib 0.4% and AID923 -0.5%.
COc1ccc(-c2csc(/C(C#N)=C(\O)CSc3nccn3C)n2)cc1OC was read as HADH2 inhib inconclusive, CRE Fsk mod 6.31µM*, A350 autofl inactive, 4-MU autofl inactive, HSD17B inhib -28.6% and AID923 -1.5%.

Screens (PubChem)
